We go through 35 molecules from PubChem BioAssay.
Also: test concentration not given here.

The nature of the first assay: compound effects on hepatocellular carcinoma cell viability – HepG2, calcein-AM fluorescence, 48 h, basal, profiling panel (AID 1164). The settings on record: higher = more signal.
In the case of `CC(C)N1C(=O)C[C@@](C(=O)NCCN2CCOCC2)(c2ccc([N+](=O)[O-])cc2)[C@H]1c1ccc(CO)cc1`, the z-score was -0.235.

Consider `C[N+](C)(C)CCCC[C@@H]1NC(=O)[C@H]2C[C@@H](C(=O)NCCCCCNC(=O)CS)[C@@H](c3cccc(OCCO)c3)N2C1=O`, for which the z-score is -0.953.

As to `[N-]=[N+]=Nc1ccccc1[C@@H]1OC(c2ccc(OCCCO)cc2)=N[C@]1(Cc1ccccc1)C(=O)NCCN1CCOCC1`, the z-score is -0.876.

Turning to `CCOC(=O)C[C@H]1[C@H](OC(=O)c2ccccc2-c2ccccc2)[C@@H](NC(=O)C2CCCCC2)c2cc(OCCCO)ccc2N1C(=O)c1ccc2ccccc2n1`, the z-score is 0.581.

With `NC(=O)N1C(=O)C2C(C1=O)C1C=C(CCCO)C2C(c2ccc(CN3CCCC3)cc2)N1Cc1sc2ccccc2c1Cl` (centres undefined), the z-score is -0.389.

With `CC(C)(C)N1CC=CC23O[C@@H]4/C=C\CCCOC(=O)C4[C@H]2C(=O)N(CCCO)[C@@H]3C1=O` (some centres undefined), the z-score was 0.0723.

`CC(C)N1C(=O)c2ccccc2[C@](C)(C(=O)NCC(F)(F)F)[C@@H]1c1ccc(CO)cc1`: the z-score was 1.01.

Turning to `COc1ccc(C#Cc2ccc3c(c2)[C@]2(C(=O)N3)[C@H](C(=O)O)[C@H]3C(=O)O[C@H](c4ccccc4)[C@H](c4ccccc4)N3[C@@H]2c2ccccc2OCCO)cc1`, the z-score is -2.52.

`CCCCCC1=C2CNC(Cc3ccccc3)(C(=O)OC)C=C2C(C)C1=O` (centres undefined): the z-score was -1.14.

Regarding `CCCCCCc1nc(-c2ccc(-c3ccc(Cl)c(Cl)c3)o2)cc2c1[Si](C(C)C)(C(C)C)OC2`, the z-score was -0.0442.

On to `COC(=O)[C@H](Cc1ccccc1)N1CC2=CCCC=C[C@@H]2[C@H]1[C@H](O)Cc1ccccc1`, for which the z-score was 0.244.

Turning to `COC(=O)[C@@]1(Cc2ccc(F)cc2)[C@H]2c3cc(C(=O)N4CCCC4)n(CCc4ccccn4)c3C[C@H]2CN1C(=O)c1ccccc1`, the z-score was 0.278.

Turning to `O=C1N(CCS(=O)(=O)c2ccccc2)c2ccccc2C[C@]12N=C(c1ccc(OCCCO)cc1)O[C@@H]2c1ccccc1`, the z-score is 0.207.

As for `C=CCN1C(=O)[C@]2(O[C@H](CCn3cc([C@H](O)c4ccccc4)nn3)[C@@H]([Si](C)(C)c3ccc(OC)cc3)[C@@H]2C)c2cc(NC(=O)c3ccc(OC)cc3)ccc21`, the z-score is -1.87.

Consider `C=C(COC)C(=O)CC[C@@H](OC(C)=O)c1ccccc1OCCO`, for which the z-score is -0.601.

For the molecule `COC(=O)[C@@]1(Cc2ccc(F)cc2)[C@H]2c3cc(C(=O)N4CCCC4)n(Cc4ccccn4)c3C[C@H]2CN1C(=O)c1ccccc1`, the z-score was -0.347.

For the molecule `C=CCOC(=O)[C@@H]1[C@H]2C(=O)O[C@H](c3ccccc3)[C@H](c3ccccc3)N2[C@H](c2ccc(OCCOC(=O)[C@H]3C[C@H]4C(=O)NCC(=O)N4[C@H]3c3cccc(OCCO)c3)cc2)[C@@]12C(=O)Nc1ccc(I)cc12`, the z-score is 0.946.

Consider `COC(=O)C[C@H]1O[C@@]2(C[C@@H]1[Si](C)(C)C)C(=O)N(C)c1ccccc12`, for which the z-score was 0.606.

With `CN(C)CCCC[C@@H]1NC(=O)[C@@H]2C[C@H](C(=O)NCCCCCCNC(=O)CS)[C@H](c3ccc(O)cc3)N2C1=O`, the z-score is 0.548.

With `CCOC(=O)C1=CC[C@@H](c2ccc(OC)cc2)N(S(=O)(=O)c2ccc(C)cc2)[C@H]1CC`, the z-score was 0.945.

`C=C(CCCC)/C(=C/C[C@H](OC(=O)c1ccncc1)c1ccc(OCCO)cc1)c1cnc2ccccc2c1`: the z-score was 0.014.

In the case of `COC(=O)[C@@]1(Cc2ccc(F)cc2)[C@H]2c3cc(C(=O)N4CCCC4)n(Cc4cc(F)cc5c4OCOC5)c3C[C@H]2CN1C(=O)c1ccccc1`, the z-score is -1.02.

For the molecule `C=C(CCCC)C(=O)CC[C@H](OC(=O)c1ccccc1-c1ccccc1C(=O)O)c1ccc(OCCO)cc1`, the z-score was -0.549.

Take `C[N+](C)(C)CCCCNC(=O)[C@H]1C[C@H]2C(=O)N[C@@H](Cc3ccccc3)C(=O)N2[C@H]1c1cccc(OCCO)c1`: the z-score was -0.097.

Another assay in a line: compound effects on multiple myeloma cell viability – MM1S, calcein-AM fluorescence, 48 h, basal, profiling panel (AID 1165).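 Also: viability of MM1S multiple myeloma cells under basal unstimulated conditions.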 The settings on record: higher = more signal.
As to `COC(=O)C(CC#Cc1ccc2c(c1)[C@]1(C(=O)N2)[C@H](C(=O)NC[C@H](O)c2ccccc2)[C@H]2C(=O)O[C@H](c3ccccc3)[C@H](c3ccccc3)N2[C@@H]1c1ccccc1OCCO)C(=O)OC`, the z-score is -3.29.

On to `CN(C)CCCNC(=O)[C@@]1(Cc2ccccc2I)c2ccccc2C(=O)N(C2CCCCC2)[C@H]1c1ccc(CO)cc1`, for which the z-score is -3.78.

On to `CN1C(=O)C2C=CC(C(O)c3ccc(-c4ccccc4)s3)N(NC(=O)OC(C)(C)C)C2C1=O` (centres undefined), for which the z-score was 0.244.

Consider `CCCNC(=O)[C@@]1(Sc2ccc(C)cc2)CC(=O)N(Cc2ccccc2Cl)[C@@H]1c1ccc(CO)cc1I`, for which the z-score is -1.9.

For `CN(C)c1ccc(C(O)C2C=CC3C(=O)N(Cc4ccccc4)C(=O)C3N2n2cnnc2)cc1` (centres undefined), the z-score is 0.0017.

Take `C[C@@H]1ON(c2ccccc2)[C@H](c2ccccc2)[C@H]1C(=O)O`: the z-score is -0.655.

With `O=C1[C@H]2C=C(I)[C@H](C[C@@H]2c2ccccc2)[C@@]12CO2`, the z-score was -3.18.

Consider `C=CCC(OC(C)=O)[C@@H]1[C@@H](N(Cc2ccc(-c3cccc(C(F)(F)F)c3)o2)C(=O)c2ccc(-c3ccccc3)cc2)c2cc(OCCCO)ccc2N1C(=O)c1ccc2ccccc2c1` (some centres undefined), for which the z-score is 0.0723.

For the molecule `O=C(NCc1ccc(F)cc1)[C@H]1C[C@H]2C(=O)N3CCC[C@H]3C(=O)N2[C@H]1c1ccc(O)cc1`, the z-score is -0.896.

With `N#Cc1ccc(NN2C(C(O)C3CC=CCC3)C=CC3C(=O)N(c4ccccc4)C(=O)C32)cc1` (centres undefined), the z-score was -0.318.

In the case of `CCCNC(=O)[C@@]1(c2ccc([N+](=O)[O-])cc2)CC(=O)N(C(C)C)[C@@H]1c1ccc(CO)cc1`, the z-score was 0.167.

For the molecule `CC(C)N1C(=O)C[C@@](C(=O)NCCN2CCOCC2)(c2ccc([N+](=O)[O-])cc2)[C@H]1c1ccc(CO)cc1`, the z-score was -0.617.

Regarding `C[N+](C)(C)CCCC[C@@H]1NC(=O)[C@H]2C[C@@H](C(=O)NCCCCCNC(=O)CS)[C@@H](c3cccc(OCCO)c3)N2C1=O`, the z-score is -0.631.

On to `[N-]=[N+]=Nc1ccccc1[C@@H]1OC(c2ccc(OCCCO)cc2)=N[C@]1(Cc1ccccc1)C(=O)NCCN1CCOCC1`, for which the z-score was -2.37.

As to `CCOC(=O)C[C@H]1[C@H](OC(=O)c2ccccc2-c2ccccc2)[C@@H](NC(=O)C2CCCCC2)c2cc(OCCCO)ccc2N1C(=O)c1ccc2ccccc2n1`, the z-score is -0.742.

For the molecule `NC(=O)N1C(=O)C2C(C1=O)C1C=C(CCCO)C2C(c2ccc(CN3CCCC3)cc2)N1Cc1sc2ccccc2c1Cl` (centres undefined), the z-score is -2.67.

As to `CC(C)(C)N1CC=CC23O[C@@H]4/C=C\CCCOC(=O)C4[C@H]2C(=O)N(CCCO)[C@@H]3C1=O` (some centres undefined), the z-score is -0.112.

With `CC(C)N1C(=O)c2ccccc2[C@](C)(C(=O)NCC(F)(F)F)[C@@H]1c1ccc(CO)cc1`, the z-score was 0.0226.

On to `COc1ccc(C#Cc2ccc3c(c2)[C@]2(C(=O)N3)[C@H](C(=O)O)[C@H]3C(=O)O[C@H](c4ccccc4)[C@H](c4ccccc4)N3[C@@H]2c2ccccc2OCCO)cc1`, for which the z-score is -3.32.

Turning to `CCCCCC1=C2CNC(Cc3ccccc3)(C(=O)OC)C=C2C(C)C1=O` (centres undefined), the z-score is -2.69.

Turning to `CCCCCCc1nc(-c2ccc(-c3ccc(Cl)c(Cl)c3)o2)cc2c1[Si](C(C)C)(C(C)C)OC2`, the z-score is -3.

`COC(=O)[C@H](Cc1ccccc1)N1CC2=CCCC=C[C@@H]2[C@H]1[C@H](O)Cc1ccccc1`: the z-score was -3.12.

With `COC(=O)[C@@]1(Cc2ccc(F)cc2)[C@H]2c3cc(C(=O)N4CCCC4)n(CCc4ccccn4)c3C[C@H]2CN1C(=O)c1ccccc1`, the z-score was -0.118.

On to `O=C1N(CCS(=O)(=O)c2ccccc2)c2ccccc2C[C@]12N=C(c1ccc(OCCCO)cc1)O[C@@H]2c1ccccc1`, for which the z-score was -0.967.

Turning to `C=CCN1C(=O)[C@]2(O[C@H](CCn3cc([C@H](O)c4ccccc4)nn3)[C@@H]([Si](C)(C)c3ccc(OC)cc3)[C@@H]2C)c2cc(NC(=O)c3ccc(OC)cc3)ccc21`, the z-score was -2.74.

`C=C(COC)C(=O)CC[C@@H](OC(C)=O)c1ccccc1OCCO`: the z-score is -3.28.

For `COC(=O)[C@@]1(Cc2ccc(F)cc2)[C@H]2c3cc(C(=O)N4CCCC4)n(Cc4ccccn4)c3C[C@H]2CN1C(=O)c1ccccc1`, the z-score is -0.333.

Turning to `C=CCOC(=O)[C@@H]1[C@H]2C(=O)O[C@H](c3ccccc3)[C@H](c3ccccc3)N2[C@H](c2ccc(OCCOC(=O)[C@H]3C[C@H]4C(=O)NCC(=O)N4[C@H]3c3cccc(OCCO)c3)cc2)[C@@]12C(=O)Nc1ccc(I)cc12`, the z-score was 0.464.

As for `COC(=O)C[C@H]1O[C@@]2(C[C@@H]1[Si](C)(C)C)C(=O)N(C)c1ccccc12`, the z-score was 0.561.

Regarding `CN(C)CCCC[C@@H]1NC(=O)[C@@H]2C[C@H](C(=O)NCCCCCCNC(=O)CS)[C@H](c3ccc(O)cc3)N2C1=O`, the z-score is -0.0172.

Take `CCOC(=O)C1=CC[C@@H](c2ccc(OC)cc2)N(S(=O)(=O)c2ccc(C)cc2)[C@H]1CC`: the z-score is -1.25.

`C=C(CCCC)/C(=C/C[C@H](OC(=O)c1ccncc1)c1ccc(OCCO)cc1)c1cnc2ccccc2c1`: the z-score was -2.55.

As to `COC(=O)[C@@]1(Cc2ccc(F)cc2)[C@H]2c3cc(C(=O)N4CCCC4)n(Cc4cc(F)cc5c4OCOC5)c3C[C@H]2CN1C(=O)c1ccccc1`, the z-score was -1.54.

As to `C=C(CCCC)C(=O)CC[C@H](OC(=O)c1ccccc1-c1ccccc1C(=O)O)c1ccc(OCCO)cc1`, the z-score was -3.19.

Take `C[N+](C)(C)CCCCNC(=O)[C@H]1C[C@H]2C(=O)N[C@@H](Cc3ccccc3)C(=O)N2[C@H]1c1cccc(OCCO)c1`: the z-score is 0.135.
